Rows were chosen to be rich in hits. Some 12% of all compounds tested hit in one or more screens of this group.
Pf growth 48h = Primary qHTS for delayed death inhibitors of the malarial parasite plastid, 48 hour incubation; Potency, µM (titrated, usually from 28.7 µM), without a hit: at the top dose activity change, negative = inhibition, actives largely listed as inhibitors; AID 504832, 2011; hit rate 5.9% among 310,000; P. falciparum luciferase growth in erythrocytes, 48 h; also: % is scaled to controls: 0 for no effect and ±100 for the full control effect
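In quantitative HTS format, infected erythrocytes bearing luciferase-reporter parasites were treated for a single generation at 37 C. Luminescence after adding detection reagent served as the growth measure.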
AmpC no deterg = qHTS Inhibitors of AmpC Beta-Lactamase (assay without detergent). P00811. AmpC nitrocefin hydrolysis, absorbance 480 nm, 0.0001% Triton. Potency, µM (top dose mostly 57.1 µM), inactives show at the highest dose activity change, negative = inhibition, actives largely listed as inhibitors. hit rate 0.52% among 330,000. AID 485341, 2010;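 also: plate controls were no compound for no effect and no enzyme for full effect; nearly all actives have a fitted effect of over 20% in size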
Target sequence (P00811 whole entry, looked up): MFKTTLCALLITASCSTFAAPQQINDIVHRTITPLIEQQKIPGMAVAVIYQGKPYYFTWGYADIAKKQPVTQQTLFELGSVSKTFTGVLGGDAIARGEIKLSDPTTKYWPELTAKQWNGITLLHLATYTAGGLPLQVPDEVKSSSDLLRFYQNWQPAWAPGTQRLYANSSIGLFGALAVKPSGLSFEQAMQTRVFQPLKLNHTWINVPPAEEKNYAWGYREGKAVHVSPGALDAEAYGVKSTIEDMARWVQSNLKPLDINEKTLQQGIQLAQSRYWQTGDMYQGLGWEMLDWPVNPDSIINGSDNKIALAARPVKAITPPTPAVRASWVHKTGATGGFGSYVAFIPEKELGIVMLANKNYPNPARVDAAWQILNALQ
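20 mM phosphate pH 7.0 + 0.01% (detergent screen) or 0.0001% Triton X-100; 5.3 nM AmpC reagent; cpd preinc 15 min RT; nitrocefin (800 uM stock) to start; A480 q20 s × 4 min; Activity was normalised to no-enzyme and no-compound control wells.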
Pf growth 96h = Primary qHTS for delayed death inhibitors of the malarial parasite plastid, 96 hour incubation; P. falciparum luciferase reporter growth, 96 h; Potency, µM (series often up to 28.7 µM), inactives show top-dose activity change, negative = inhibition, most hits filed as inhibitors; hit rate 6.9% among 320,000; AID 504834, 2011; also: % is scaled to controls: 0 for no effect and ±100 for the full control effect
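Parasite growth measured via integrated firefly luciferase reporter in P. falciparum. Infected erythrocytes at 2% hematocrit, 0.05% parasitemia final were treated 96 hours at 37 C under 5% CO2, and luminescence was read.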
SARS PLP yeast = qHTS of Yeast-based Assay for SARS-CoV PLP | S. cerevisiae expressing SARS-CoV PLpro, growth rescue | Potency, µM (doses to about 32.9 µM), inactives show top-dose activity, positive = growth rescue, hits mostly activators | hit rate 0.19% among 330,000 | AID 485353, 2010; calls by dose curve; also: 0% is about no effect; nearly all actives have a fitted effect of over 55% in size
Sm TGR inh = qHTS Assay for the Inhibitors of Schistosoma Mansoni Peroxiredoxins | AID 485364, 2010 | Potency, µM (series often up to 114 µM), for the others: top-dose activity change, negative = inhibition, usual class: inhibitors | hit rate 3% among 360,000 | Schistosoma mansoni thioredoxin glutathione reductase (TGR), Q962Y6 | purified TGR, DTNB reduction, TNB absorbance 405 nm; also: % is scaled to controls: 0 for no effect and ±100 for the full control effect; nearly all actives have a fitted effect of over 60% in size
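First, TGR (20 nM dispensed) and NADPH were mixed with compound. Second, a 15 min room-temperature incubation followed. Third, further NADPH and then DTNB were added to start the reaction. Finally, TNB absorbance was monitored kinetically.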
AmpC detergent = qHTS Inhibitors of AmpC Beta-Lactamase (assay with detergent). Potency, µM (series often up to 114 µM), without a hit: at the top dose activity change, negative = inhibition, hits mostly inhibitors. P00811. AmpC hydrolysis of nitrocefin, absorbance 480 nm, 0.01% Triton. hit rate 0.041% among 370,000. AID 485294, 2010;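 also: 0% = no-compound wells and -100% = no-enzyme wells; nearly all actives have a fitted effect of over 25% in size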
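20 mM phosphate pH 7.0 + 0.01% (detergent screen) or 0.0001% Triton X-100; 5.3 nM AmpC reagent; cpd preinc 15 min RT; nitrocefin (800 uM stock) to start; A480 q20 s × 4 min; Activity was normalised to no-enzyme and no-compound control wells.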
The depositor's hits bear a star; [ ] = dose if it differs, or a comment. Unless noted, calls follow the shape of the dose curve; as a rule, active = well fitted curve in the direction sought with a large enough effect; inconclusive = small, poorly fitted or top-dose-only effect, or another doubt; inactive = no such curve, though single readings can be large; an effect the other way counts as inactive or inconclusive. Potency is read from the fitted curve at half-maximal effect.

Screening Cc1ccsc1/C=N/NC(=O)CO returned Pf growth 48h 4%, AmpC no deterg -8%, Pf growth 96h 14%, SARS PLP yeast 15% and AmpC detergent 5%.
`CCOC(=O)c1ccc(-c2ccc3[nH]c4ccccc4c(=O)c3c2)cc1F` gave Pf growth 48h inconclusive, AmpC no deterg -32%, Pf growth 96h 5.2µM*, SARS PLP yeast 15%, Sm TGR inh inconclusive and AmpC detergent -19%.
Screening CC1(C)Cc2cccc(OCC(=O)OCC(=O)NCc3ccccc3)c2O1 returned Pf growth 48h 5%, AmpC no deterg 7%, Pf growth 96h -4%, SARS PLP yeast -9%, Sm TGR inh -28% and AmpC detergent -11%.
Screening CC(C)(C)c1csc(Sc2ccc([N+](=O)[O-])cn2)n1 returned Pf growth 48h 13µM*, AmpC no deterg -7%, Pf growth 96h inconclusive, SARS PLP yeast 1%, Sm TGR inh inconclusive and AmpC detergent 0%.
For O=S(=O)(c1ccccc1F)N1CCN(C(=S)NCc2ccccc2)CC1 the results were Pf growth 48h 3.7µM*, AmpC no deterg -48%, Pf growth 96h 2.6µM*, SARS PLP yeast 0%, Sm TGR inh 5% and AmpC detergent 1%.
COc1ccc(NC(=O)CNc2cc(C)ccc2C)cc1S(=O)(=O)N1CCOCC1 was read as Pf growth 48h inconclusive, AmpC no deterg 48%, Pf growth 96h 15µM*, SARS PLP yeast -10%, Sm TGR inh -7% and AmpC detergent -16%.
CCOC(=O)c1ccccc1NC(=O)COc1coc(CN2CCc3ccccc32)cc1=O was read as Pf growth 48h inconclusive, AmpC no deterg 45%, Pf growth 96h 12µM*, SARS PLP yeast -4%, Sm TGR inh -3% and AmpC detergent inconclusive.
Screening Cc1ccccc1-c1nc(CS(=O)CC(=O)NCCN2CCN(Cc3ccccc3)CC2)c(C)o1 (stereo not given) returned Pf growth 48h -5%, AmpC no deterg 183%, Pf growth 96h 103%, SARS PLP yeast -2%, Sm TGR inh -10% and AmpC detergent inconclusive.
CNC(=O)CSc1cn(CC(=O)N(C(C)C)C(C)C)c2ccccc12 was read as Pf growth 48h 1%, AmpC no deterg 44%, Pf growth 96h 10µM*, SARS PLP yeast -1%, Sm TGR inh 7% and AmpC detergent 5%.
`Cc1cc(C)n(-c2nc3ccccc3nc2N2CCN(c3cccc(C)c3C)CC2)n1` gave Sm TGR inh -3% and AmpC detergent 11%.
Cc1cc2oc(C(=O)Nc3sc4c(c3C(=O)NCC3CCCO3)CCCC4)cc(=O)c2cc1C (stereo not given) was read as Sm TGR inh -18% and AmpC detergent 2%.
`Cn1c(SCC(=O)NCc2cccs2)nnc1-c1ccc(S(=O)(=O)N2CCCC2)cc1` gave Pf growth 48h inconclusive, AmpC no deterg 25%, Pf growth 96h 8.3µM*, SARS PLP yeast 1%, Sm TGR inh 8% and AmpC detergent -17%.
`CCOC(=O)C1CCCN(C(=O)Cn2ncc3c4ccccc4n(C)c3c2=O)C1` (stereo not given) gave Sm TGR inh -5% and AmpC detergent -7%.
`O=C(Nc1ccccc1)Nc1nc(-c2ccccc2)cs1` gave Pf growth 48h -2%, AmpC no deterg -32%, Pf growth 96h 24%, SARS PLP yeast -1%, Sm TGR inh 8% and AmpC detergent -7%.
Screening COc1ccc(CNC(=O)C(OC(C)=O)c2ccccn2)cc1 (stereo not given) returned Pf growth 48h 29%, AmpC no deterg -33%, Pf growth 96h 15µM*, SARS PLP yeast -5%, Sm TGR inh -1% and AmpC detergent -5%.
For OB(O)O the results were Pf growth 48h 5% and Pf growth 96h -3%.
CC1(C)CC(=O)C2=C(C1)N(CCN1CCOCC1)C1=C(C(=O)CC(C)(C)C1)C2c1cccc(F)c1 was read as Pf growth 48h 12µM*, AmpC no deterg 82%, Pf growth 96h 0%, SARS PLP yeast 20%, Sm TGR inh -8% and AmpC detergent inconclusive.
`Cc1cc(O)ccc1NC(=S)NC(=O)c1cncc(Br)c1` gave Pf growth 48h inconclusive, AmpC no deterg -49%, Pf growth 96h -5%, SARS PLP yeast 1%, Sm TGR inh 3% and AmpC detergent -12%.
`CCN(CC(=O)Nc1ccccc1C(F)(F)F)C(=O)C1=COCCO1` gave Pf growth 48h inconclusive, AmpC no deterg -24%, Pf growth 96h 8%, SARS PLP yeast -4%, Sm TGR inh -6% and AmpC detergent -15%.
For COC(=O)C1C(c2ccccc2)C(C(=O)OCc2ccco2)C1c1ccccc1 (stereo not given) the results were Pf growth 48h 10µM*, AmpC no deterg -29%, Pf growth 96h -4%, SARS PLP yeast -77%, Sm TGR inh inconclusive and AmpC detergent inconclusive.
`COc1ccc(CS(=O)(=O)/C(Cl)=C(/Cl)C(=O)Nc2ccc(OC)nc2)cc1` gave AmpC no deterg -6%, Pf growth 96h inconclusive, SARS PLP yeast -22%, Sm TGR inh 10µM* and AmpC detergent -14%.
CCc1ccc2c(CN3CCN(S(=O)(=O)c4ccc5c(c4)OCCO5)CC3)cc(=O)oc2c1 was read as Pf growth 48h 9.3µM*, AmpC no deterg -14%, Pf growth 96h inconclusive, SARS PLP yeast -27%, Sm TGR inh 0% and AmpC detergent 1%.
For CN(C)c1ccc(C(=O)NCc2ccc3c(c2)CCN3C(=O)c2ccccc2)cc1 the results were Sm TGR inh -2% and AmpC detergent 3%.
`CS(=O)(=O)c1ncc(Cl)c(C(=O)Nc2c(C(=O)Nc3ccccc3)oc3ccccc23)n1` gave Sm TGR inh 6% and AmpC detergent 13%.
